Laboratory results reported in PubChem BioAssay (Tox21).
Results filed as inconclusive are left out. Values without a mark were called inactive. Active and inactive are the calls of the source. Calls come from the whole dose curve; as a rule, active = well fitted cell-killing curve with a large enough effect in the repeat runs; inconclusive = weak or mixed curves, or effect the other way; inactive = flat fitted curve, though single readings scatter.

Assay: cAMP Responsive Elements (CRE) small molecule antagonists, cell-based qHTS assay: qHTS cell viability counter screen (AID 2060913); note: nearly all actives have a fitted effect of over 40% in size
Settings: CRE-bla HEK293T viability, CellTiter-Glo luminescence, 5 h; series mostly up to 92.4 µM; viability change, negative = cytotoxic: at the top concentration
Procedure, shortened: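 Steps: cells plated and held 18 hrs at 37 C/5% CO2; compounds and NKH477 (0.25 uM final) added; 3 hrs incubation; reporter substrate read; CellTiter-Glo added to measure cytotoxicity by luminescence.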
% is set by controls: 0 for no effect and ±100 for the full control effect.

Going from CCCCNc1ccccc1 to O=C(Oc1ccccc1)Oc1ccccc1, the “viability change, negative = cytotoxic” value falls from -3.34% to -10.4%.

First: CC(C)(O)c1ccc(C(C)(C)O)cc1
Second: CCCOC(=O)c1ccc(O)cc1
The “viability change, negative = cytotoxic” value of the first is higher: 16.4% for the first, 2.88% for the second.

Compared with CC(=O)Oc1ccc([N+](=O)[O-])cc1CCl, COc1cccc(OC)c1C(=O)O is higher in “viability change, negative = cytotoxic” value: 1.3% for the first, 5.98% for the second.

Going from CCCCC(CC)C(=O)OCCOCCOCCOCCOC(=O)C(CC)CCCC (stereo not given) to CCCCCCCC[Si](OCC)(OCC)OCC, the “viability change, negative = cytotoxic” value rises from -4.95% to 9.4%.

Going from Cc1ccc2ccc3cccc4ccc1c2c34 to O=S(=O)(O)c1cccc2c(S(=O)(=O)O)cccc12, the “viability change, negative = cytotoxic” value rises from -24.3% to -3.13%.

Compared with C=CC(=O)OCC(Br)CBr (stereo not given), C=CC(=O)OCC1CC2CC1C1CCC(COC(=O)C=C)C21 (stereo not given) is higher in “viability change, negative = cytotoxic” value: -6.62% for the first, 14.4% for the second.

Compared with C=C(C)C1CCC(C)CC1O (stereo not given), C=CC(=C)CCC=C(C)C is lower in “viability change, negative = cytotoxic” value: 1.4% for the first, -1.57% for the second.

First: CC(=O)OC(C)(C)C
Second: CC(C)COC(=O)CC(C(=O)OCC(C)C)S(=O)(=O)O (stereo not given)
The “viability change, negative = cytotoxic” value of the first is higher: 6.81% for the first, 0.129% for the second.

First: CN(C)c1ccc(SC#N)cc1
Second: CSc1cnccn1
The “viability change, negative = cytotoxic” value of the first is lower: -0.473% for the first, 7.92% for the second.

First: Clc1ccc(Cn2c(CN3CCCC3)nc3ccccc32)cc1
Second: NC(=O)Cc1cccc(C(=O)c2ccccc2)c1N
The “viability change, negative = cytotoxic” value of the first is higher: -1.21% [at 42.5 µM] for the first, -3.41% [at 42.5 µM] for the second.

Compared with Cc1onc(-c2c(Cl)cccc2Cl)c1C(=O)Cl, O=S(=O)(O)c1cc(I)c(O)c2ncccc12 is higher in “viability change, negative = cytotoxic” value: -0.779% [at 42.5 µM] for the first, -0.676% [at 42.5 µM] for the second.

Going from COCCOCC(OC)OC to CO/N=C1\CN(c2nc3c(cc2F)c(=O)c(C(=O)O)cn3C2CC2)CC1CN (stereo not given), the “viability change, negative = cytotoxic” value falls from 4.36% [at 42.5 µM] to -0.36% [at 42.5 µM].

Compared with Cc1nc(-c2ccc3c(c2)CCN(CCC2CCC(NC(=O)/C=C/c4ccc(F)cc4)CC2)CC3)no1 (stereo not given), Cc1c(F)c(N2CCNC(C)C2)cc2c1c(=O)c(C(=O)O)cn2C1CC1 (stereo not given) is higher in “viability change, negative = cytotoxic” value: 0.472% [at 42.5 µM] for the first, 5.97% [at 42.5 µM] for the second.

Compared with O=C(O)c1ccccc1S, CC(C)(C)C1CCC(CC2=C(O)c3ccccc3C(=O)C2=O)CC1 (stereo not given) is lower in “viability change, negative = cytotoxic” value: 9.07% [at 42.5 µM] for the first, 6.86% [at 42.5 µM] for the second.

Going from CC(C)c1ccc(C(=O)N=C(N)N)cc1S(C)(=O)=O to COc1c(N2CCNC(C)C2)c(F)cc2c(=O)c(C(=O)O)cn(C3CC3)c12 (stereo not given), the “viability change, negative = cytotoxic” value falls from 2.86% [at 42.5 µM] to -0.481% [at 42.5 µM].

Compared with Nc1ncnc2c1ncn2[C@@H]1O[C@H](COP(=O)(O)O)[C@@H](O)[C@H]1O, NC(=O)NC1N=C([O][Al])NC1=O (stereo not given) is lower in “viability change, negative = cytotoxic” value: 10.5% [at 42.5 µM] for the first, -4.91% [at 42.5 µM] for the second.

In the case of CCN(Cc1cccc(S(=O)(=O)O)c1)c1ccc(C(=C2C=CC(=[N+](CC)Cc3cccc(S(=O)(=O)[O-])c3)C=C2)c2ccccc2)cc1, the “viability change, negative = cytotoxic” value is reported as 4.52% [at 42.5 µM].

With NCCNCCN the Potency was “inactive”.
In the case of Cc1ccc(N)c(S(=O)(=O)O)c1, the Potency is reported as “inactive”.
For Oc1cccc(O)c1, the Potency was “inactive”.
With O=c1[nH]cc(F)c(=O)[nH]1 the Potency was “inactive”.
For OC1CCCCCCCCCCC1, the Potency was “inactive”.
In the case of CC(=O)Oc1c(C)c(C)c2c(c1C)CC[C@@](C)(CCC[C@H](C)CCC[C@H](C)CCCC(C)C)O2, the Potency is reported as “inactive”.
With O=C(O)c1cc(=O)c2c(OCC(O)COc3cccc4oc(C(=O)O)cc(=O)c34)cccc2o1 the Potency was “inactive”.
